TDP1 cell CPT – growth inhibition of DT40 Tdp1-/-;hTDP1 cells with camptothecin (screen for TDP1 inhibitors) | chicken DT40 Tdp1-/-;hTDP1 cells + 20 nM CPT, ATP luminescence, 48 h | AID 686979 | hit rate 12% among 420,000 | Potency, µM (doses to about 46.2 µM), without a hit: top-dose activity change, negative = growth inhibition, hits mostly inhibitors; further: potency means the concentration at half of the fitted maximal effect; nearly all actives have a fitted effect of over 55% in size
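Chicken DT40 Tdp1-/- cells complemented with human TDP1, 400 cells/well, exposed to compounds plus 20 nM camptothecin for at least 48 h at 37 C; viability read as ATP content by CellTiter-Glo luminescence.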
TDP1 cell noCPT – qHTS for Inhibitors of human tyrosyl-DNA phosphodiesterase 1 (TDP1): qHTS in cells in absence of CPT; AID 686978, 2013; DT40 Tdp1-/- hTDP1 cells, no CPT, ATP luminescence, 48 h; Potency, µM (doses to about 46.2 µM), for the others: at the highest dose activity change, negative = growth inhibition, most hits filed as inhibitors; hit rate 15% among 420,000; further: potency means the concentration at half of the fitted maximal effect; nearly all actives have a fitted effect of over 55% in size
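Chicken DT40 Tdp1-/- cells stably complemented with human TDP1 were seeded at 400 cells/well with DMSO in place of 20 nM camptothecin. After compound pinning, cells grew at least 48 hr at 37 °C; viability read by CellTiter-Glo luminescence.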
HT1080 IDH1KD tx – HT-1080 IDH1 knockdown cell toxicity (counter line); HT-1080 IDH1 knockdown viability, ATP luminescence, 48 h; Potency, µM (titrated, usually from 46.1 µM), inactives show top-dose activity, negative = toxicity, hits mostly cytotoxic; hit rate 2% among 360,000;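 further: potency means the concentration at half of the fitted maximal effect; 0% = DMSO wells and -100% = cell-free medium wells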
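Using the IDH1-knockdown HT-1080 line run in the same batch and compound series as the NT line, viability after 48 h at 37 °C was determined by CellTiter-Glo luminescence and expressed as % activity.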
IL1B secr inh – blocks inflammasome-driven IL-1 beta release; AID 743279; THP-1 LPS/ATP IL-1B secretion, AlphaLISA, 16 h; stronger effect = lower value; hit rate 4.7% among 360,000; activity change, % at 57.5 µM; in the data active means activity change below about -50%; inconclusive means mostly about -30% to -49%
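THP-1 cells pretreated 1 hr with compounds (up to 57.5 uM final), then stimulated with LPS (250 ng/mL final) plus ATP (1.25 mM final); secreted IL-1B measured by AlphaLISA after 16 hr, decreased signal indicating inhibition.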
HT1080-NT tox – kills 2HG-producing HT-1080-NT fibrosarcoma cells; Potency, µM (doses to about 46.1 µM), inactives show at the highest dose activity, negative = less viability, hits mostly cytotoxic; hit rate 1.6% among 360,000; AID 686970; HT-1080-NT fibrosarcoma viability, CellTiter-Glo ATP luminescence, 48 h;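 further: NT is the 2HG producing partner of a matched IDH1 knockdown line; potency means the concentration at half of the fitted maximal effect; 0% = DMSO-treated cells and -100% = media-only wells without cells; nearly all actives have a fitted effect of over 55% in size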
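Luminescent CellTiter-Glo readout after 48 hours of compound exposure at 37 degrees C defined viability of HT-1080-NT cells. Activity was normalized to DMSO wells and cell-free media wells; concentration-response curves were fitted and assigned curve classes.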
* hit, by the source's call; i = inactive; ? = inconclusive; · = not tested or not shown. An excerpt weighted towards active compounds, which were near 19% of everything screened. Unless noted, the call rests on the fitted dose curve; in most records, active means well fitted curve in the direction sought with a large enough effect; inconclusive means small, poorly fitted or top-dose-only effect, or another doubt; inactive means no such curve, though single readings can be large; an effect the other way counts as inactive or inconclusive. Unless noted, on the % scale 0 is the no-effect control and ±100 the full control effect.

SMILES	TDP1 cell CPT	TDP1 cell noCPT	HT1080 IDH1KD tx	IL1B secr inh	HT1080-NT tox
Cc1ccc(C(C(=O)NCc2ccco2)N(C(=O)CNC(=O)c2cccs2)c2c(C)cc(C)cc2C)cc1 (centres undefined)	10µM*	10µM*	1%	77	8%
CCN(c1ccccc1)S(=O)(=O)c1ccc(OC)c(NC(=O)C2CCC2)c1	?	?	?	-5	-11%
CC(C)(C)Sc1ccc2nc3c(n2c1)CCCC3	21µM*	5.8µM*	-14%	-16	-13%
CCSc1ncc(Cl)c(C(=O)Nc2cccc(Cl)c2)n1	10µM*	?	·	·	·
CCOc1ccc(-c2nnn(CC#N)n2)cc1OC	?	?	?	37	?
Cc1ccc(C)c(S(=O)(=O)N2CCCOC2CNC(=O)C(=O)NC2CCCC2)c1 (centres undefined)	-19%	-18%	10%	i	7%
CCOc1cc(CNCCSc2nnnn2-c2ccccc2)cc(Cl)c1OC	?	21µM*	·	·	·
COC(=O)c1ccc(C)c(NC(=O)c2c(-c3ccccc3)noc2C)c1	-15%	-17%	0%	17	-3%
c1ccc(CC(Nc2ccccn2)c2ccccc2)cc1 (centres undefined)	3%	-20%	-12%	5	-8%
Cc1cccc(CNC(=O)c2ccc(NC(=O)N3CCSc4ncccc43)cc2)c1	-7%	-35%	·	·	·
COC(=O)c1ccc(/C=N\NC(=O)c2ccc(C)cc2Cl)cc1	-21%	-19%	-8%	1	7%
O=C(c1ccccc1NS(=O)(=O)c1ccc([N+](=O)[O-])cc1[N+](=O)[O-])N1O[C@@H]2C=C[C@H]1C2	9.2µM*	9.2µM*	-2%	-72*	-2%
Cc1nn(C)cc1CN(C)C(=O)c1cc(-c2ccccc2)nc2ccc(Br)cc12	16µM*	15µM*	-19%	-6	-5%
CCN(CC)CCN(C(=O)c1ccco1)c1nc2cc(C)cc(C)c2s1	?	23µM*	·	·	·
O=S1(=O)NC[C@]23C[C@H](c4ccc(F)cc4)[C@@H](C[C@@H]21)O3	-21%	-17%	8%	26	6%
COc1ccc2[nH]c3c(N4CCN(Cc5ccc6c(c5)OCO6)CC4)ncnc3c2c1	15µM*	23µM*	?	?	21µM*
COC(=O)c1cc(-c2cc(OC)ccc2OC)nc2c1c(=O)n(C)c(=O)n2Cc1ccccc1	16µM*	18µM*	9%	13	11%
CN(C)C(=O)c1ccc(-c2ccc3ncnc(NCc4cccnc4)c3c2)cc1	-9%	-22%	·	·	·
COc1ccc(-n2nc(C(=O)NCC(=O)NCCCN3CC(C)CC(C)C3)c3ccccc3c2=O)cc1Cl (centres undefined)	-12%	?	?	-71*	?
COc1ccccc1C(C)NCC(=O)c1c(C)[nH]c2ccccc12 (centres undefined)	11µM*	18µM*	·	·	·
CCC1CCCCN1S(=O)(=O)c1ccc(NC(=O)c2ccncc2)cc1 (centres undefined)	16µM*	12µM*	-14%	-3	-17%
Cc1ccc(N2CCN(C(CCc3ccccc3)C(=O)Nc3c(C)cccc3C)CC2)cc1 (centres undefined)	?	15µM*	-9%	-14	0%
COc1ccccc1N1CCN(CC(=O)Nc2c(C)n[nH]c2C)CC1	-8%	-1%	5%	9	7%
CCOc1ccc(NC(=O)COc2ccc3c(c2)CCC3)cc1OC	-22%	-24%	-4%	-30	-7%
CCN(CCNC(=O)C1CCCN(S(=O)(=O)CC)C1)c1ccccc1 (centres undefined)	-2%	-2%	-13%	-14	17%
SMILES	TDP1 cell CPT	TDP1 cell noCPT	HT1080 IDH1KD tx	IL1B secr inh	HT1080-NT tox
COc1ccc(NC(=O)COC(=O)c2ccc(-n3cnnn3)cc2)c([N+](=O)[O-])c1	-13%	35%	-1%	11	9%
O=C(NCc1ccncc1)[C@@H]1CCCN1C(=O)[C@@H]1CCCN1C(=O)c1ccccc1	-18%	-9%	?	18	19%
CC(=O)OCC1(C)CN(c2ccccc2)N(C(C)=O)C1=O (centres undefined)	?	21µM*	?	12	21µM*
CCCCCCCc1c(O)nc(SCCN(C)C)[nH]c1=O	7%	0%	3%	-51*	16%
CC(C)OCCCNc1ncnc2c1[nH]c1ccccc12	8.9µM*	14µM*	?	-93*	?
Cc1ccc(C(O)(C(=O)NNS(=O)(=O)c2ccc(C)cc2)c2ccc(C)cc2)cc1	9%	-20%	1%	-53*	-3%
O=C(C[n+]1cc(Br)cc2ccccc21)c1ccccc1	18µM*	18µM*	-8%	26	-6%
COc1cccc(/C=C/C(=O)OCC(=O)Nc2cc(C(F)(F)F)ccc2Cl)c1	7%	-24%	1%	0	-3%
N#Cc1c(N)[nH]c(=S)c(C#N)c1-c1ccccc1	21µM*	?	?	-8	?
CNc1snc(C)c1C(=O)OCC(=O)Nc1ccc(C)cc1F	?	10µM*	-23%	-7	-9%
CC[C@H](C)[C@@H](C(=O)N1CCNCC1)n1cc([C@@H](N)CC(C)C)nn1	2%	-29%	0%	2	-3%
CCn1c(SCC(=O)O)nnc1-c1cccnc1	0%	-2%	2%	2	12%
COc1cc([N+](=O)[O-])cc(/C=N\NC(=O)C2COc3ccccc3O2)c1O (centres undefined)	?	?	18µM*	122	?
COc1ccc(CNc2ncnc3c2[nH]c2cc(OC)c(OC)cc23)cc1	?	?	?	-95*	-15%
COC(=O)c1ccc(C(=O)N2CCCC(Nc3ccc(F)c(F)c3)C2)cc1 (centres undefined)	-5%	-1%	1%	-10	0%
